For some assays here: Measured potencies and affinities stand elsewhere.
Assays:
Parameters in all cases: scale not given: direction of the effect not stated beside the values
[1] = target: Protein translocase subunit SecA (Escherichia coli (strain K12)) (UniProt P10408); experiment: Assay to Identify E. coli SecA ATPase Inhibitors; type: functional; conditions: 30 µM
[2] = target: T1, Ubiquitin-activating enzyme e1, putative (Leishmania donovani (strain BPK282A1)) (UniProt E9BSI1); experiment: Leishmania donovani Ubiquitin Activating Enzyme (LdE1); type: functional; conditions: 30 µM
T1 sequence (whole entry): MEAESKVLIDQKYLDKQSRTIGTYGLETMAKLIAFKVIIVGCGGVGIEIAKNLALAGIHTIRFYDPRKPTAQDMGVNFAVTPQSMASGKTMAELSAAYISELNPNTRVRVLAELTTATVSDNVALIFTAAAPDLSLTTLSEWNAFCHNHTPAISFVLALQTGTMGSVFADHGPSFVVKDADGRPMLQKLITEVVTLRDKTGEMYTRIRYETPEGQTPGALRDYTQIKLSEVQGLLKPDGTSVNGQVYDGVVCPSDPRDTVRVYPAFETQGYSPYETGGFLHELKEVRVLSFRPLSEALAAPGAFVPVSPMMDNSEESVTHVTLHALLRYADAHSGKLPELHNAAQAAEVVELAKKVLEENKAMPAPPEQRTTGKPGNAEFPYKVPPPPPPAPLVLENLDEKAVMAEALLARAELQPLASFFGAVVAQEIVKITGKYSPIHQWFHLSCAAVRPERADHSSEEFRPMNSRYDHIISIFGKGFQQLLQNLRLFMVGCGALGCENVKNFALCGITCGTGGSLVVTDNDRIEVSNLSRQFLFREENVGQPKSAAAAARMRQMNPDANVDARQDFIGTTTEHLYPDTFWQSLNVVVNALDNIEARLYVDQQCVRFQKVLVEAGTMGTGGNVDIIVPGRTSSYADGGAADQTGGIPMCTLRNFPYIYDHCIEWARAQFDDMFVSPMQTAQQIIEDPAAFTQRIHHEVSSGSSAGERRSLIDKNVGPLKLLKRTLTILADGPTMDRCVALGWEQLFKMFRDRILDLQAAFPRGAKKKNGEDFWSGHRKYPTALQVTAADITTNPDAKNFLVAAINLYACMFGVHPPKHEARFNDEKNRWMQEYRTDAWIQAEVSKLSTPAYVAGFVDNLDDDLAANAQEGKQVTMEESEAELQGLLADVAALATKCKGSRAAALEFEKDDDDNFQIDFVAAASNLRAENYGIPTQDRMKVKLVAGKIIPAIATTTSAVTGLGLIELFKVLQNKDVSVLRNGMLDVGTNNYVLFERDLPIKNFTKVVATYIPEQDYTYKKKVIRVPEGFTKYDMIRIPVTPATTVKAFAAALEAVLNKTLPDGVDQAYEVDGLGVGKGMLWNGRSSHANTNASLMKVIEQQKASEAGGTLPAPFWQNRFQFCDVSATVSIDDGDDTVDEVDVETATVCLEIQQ

[3] = target: AMP-activated protein kinase, AMPK (Homo sapiens) (UniProt P54646+O43741+P54619+Q9UGJ0+Q9Y478+Q13131+Q9UGI9); experiment: AMP-dependent Kinase enzyme assay. An in vitro enzyme assay that detects ADP turnover that is directly proportional to AMPK activity. This uses naive AMPK that is activated during the assay with MK-8722; type: functional; conditions: 30 µM
[4] = target: Sialic acid-binding Ig-like lectin 9 (Homo sapiens) (UniProt Q9Y336); experiment: Hs-Siglec9 ALPHAscreen SOP 20170721; conditions: 10 µM
[5] = tested on: Trypanosoma cruzi; experiment: Trypanosoma cruzi phosphomannomutase and mannose-1-phosphate guanylyltransferase assay; type: functional; conditions: 10 µM
[6] = target: T2, Arginase-2, mitochondrial (Homo sapiens) (UniProt P78540); experiment: in vitro enzyme assay to detect the production of urea directly proportional to the activity of Arginase II; type: functional; conditions: 33.3 µM; also: in the data most compounds retested in dose-response had high values
T2 sequence (whole entry): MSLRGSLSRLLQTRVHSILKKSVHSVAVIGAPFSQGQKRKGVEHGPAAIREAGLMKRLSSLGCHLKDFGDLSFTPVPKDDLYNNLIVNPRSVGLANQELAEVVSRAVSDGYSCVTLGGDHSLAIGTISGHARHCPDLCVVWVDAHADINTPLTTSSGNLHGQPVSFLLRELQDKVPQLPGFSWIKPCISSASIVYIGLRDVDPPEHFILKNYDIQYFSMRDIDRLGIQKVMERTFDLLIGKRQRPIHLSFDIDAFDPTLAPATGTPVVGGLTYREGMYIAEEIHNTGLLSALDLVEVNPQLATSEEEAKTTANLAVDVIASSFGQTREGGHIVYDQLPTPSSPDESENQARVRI

[7] = target: T3, Proteasome subunit beta (Trypanosoma cruzi) (UniProt O96673); experiment: Trypanosoma cruzi proteasome chymotrypsin-like activity (TcProtChymo) assay.; also: in the data most compounds retested in dose-response had high values; type: functional; conditions: 9.37 µM
T3 sequence (whole entry): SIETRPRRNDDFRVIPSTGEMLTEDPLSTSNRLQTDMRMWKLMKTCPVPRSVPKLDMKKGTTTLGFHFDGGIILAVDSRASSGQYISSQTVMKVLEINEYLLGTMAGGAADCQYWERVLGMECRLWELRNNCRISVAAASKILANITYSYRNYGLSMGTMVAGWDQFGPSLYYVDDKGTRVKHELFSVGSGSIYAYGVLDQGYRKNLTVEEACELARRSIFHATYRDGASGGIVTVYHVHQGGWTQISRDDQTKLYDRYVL

[8] = organism: Homo sapiens; experiment: To identify inhibition of the IFN signalling (Jak-Stat) pathway via expression of an eGFP reporter gene under the control of an IFN-stimulated response element (ISRE) containing MxA promoter.; type: functional; conditions: 30 µM
[9] = target: T4, Tyrosyl-tRNA synthetase, putative (Trypanosoma cruzi (strain CL Brener)) (UniProt Q4DSP6); experiment: Trypanosoma cruzi tyrosyl tRNA synthetase (TcYRS) _High Tyrosine SOP; type: functional; conditions: 30 µM; also: in the data most compounds retested in dose-response had high values
T4 sequence (whole entry): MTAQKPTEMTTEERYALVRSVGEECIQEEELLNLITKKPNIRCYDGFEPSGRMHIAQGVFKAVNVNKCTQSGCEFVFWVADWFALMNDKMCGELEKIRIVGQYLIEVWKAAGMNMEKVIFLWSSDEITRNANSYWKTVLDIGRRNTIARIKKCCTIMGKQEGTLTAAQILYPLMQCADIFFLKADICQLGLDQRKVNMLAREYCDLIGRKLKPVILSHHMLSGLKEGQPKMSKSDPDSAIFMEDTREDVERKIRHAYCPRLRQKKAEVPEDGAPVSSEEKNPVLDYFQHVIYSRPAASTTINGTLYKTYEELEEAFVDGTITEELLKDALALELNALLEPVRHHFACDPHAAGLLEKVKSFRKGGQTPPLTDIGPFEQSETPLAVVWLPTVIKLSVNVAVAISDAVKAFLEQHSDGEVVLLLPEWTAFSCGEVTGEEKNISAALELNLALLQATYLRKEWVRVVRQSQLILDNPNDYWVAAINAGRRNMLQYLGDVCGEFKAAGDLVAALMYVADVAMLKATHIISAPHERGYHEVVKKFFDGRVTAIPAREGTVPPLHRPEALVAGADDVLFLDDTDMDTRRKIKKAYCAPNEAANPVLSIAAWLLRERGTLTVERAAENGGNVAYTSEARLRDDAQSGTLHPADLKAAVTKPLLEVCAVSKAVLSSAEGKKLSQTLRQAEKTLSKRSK

[10] = target: T4, Tyrosyl-tRNA synthetase, putative (Trypanosoma cruzi (strain CL Brener)); experiment: Trypanosoma cruzi tyrosyl tRNA synthetase (TcYRS) SOP; type: functional; conditions: 30 µM
[11] = target: Chromo domain-containing protein 1 (Saccharomyces cerevisiae (strain ATCC 204508 / S288c) (Baker's yeast)) (UniProt P32657); experiment: ScCHD-1 Enzyme Inhibition Assay; type: functional; conditions: 30 µM; also: in the data most compounds retested in dose-response had high values
Sequence of Chromo domain-containing protein 1 (Saccharomyces cerevisiae (strain ATCC 204508 / S288c) (Baker's yeast)) (P32657 whole entry, the tested form may be a part): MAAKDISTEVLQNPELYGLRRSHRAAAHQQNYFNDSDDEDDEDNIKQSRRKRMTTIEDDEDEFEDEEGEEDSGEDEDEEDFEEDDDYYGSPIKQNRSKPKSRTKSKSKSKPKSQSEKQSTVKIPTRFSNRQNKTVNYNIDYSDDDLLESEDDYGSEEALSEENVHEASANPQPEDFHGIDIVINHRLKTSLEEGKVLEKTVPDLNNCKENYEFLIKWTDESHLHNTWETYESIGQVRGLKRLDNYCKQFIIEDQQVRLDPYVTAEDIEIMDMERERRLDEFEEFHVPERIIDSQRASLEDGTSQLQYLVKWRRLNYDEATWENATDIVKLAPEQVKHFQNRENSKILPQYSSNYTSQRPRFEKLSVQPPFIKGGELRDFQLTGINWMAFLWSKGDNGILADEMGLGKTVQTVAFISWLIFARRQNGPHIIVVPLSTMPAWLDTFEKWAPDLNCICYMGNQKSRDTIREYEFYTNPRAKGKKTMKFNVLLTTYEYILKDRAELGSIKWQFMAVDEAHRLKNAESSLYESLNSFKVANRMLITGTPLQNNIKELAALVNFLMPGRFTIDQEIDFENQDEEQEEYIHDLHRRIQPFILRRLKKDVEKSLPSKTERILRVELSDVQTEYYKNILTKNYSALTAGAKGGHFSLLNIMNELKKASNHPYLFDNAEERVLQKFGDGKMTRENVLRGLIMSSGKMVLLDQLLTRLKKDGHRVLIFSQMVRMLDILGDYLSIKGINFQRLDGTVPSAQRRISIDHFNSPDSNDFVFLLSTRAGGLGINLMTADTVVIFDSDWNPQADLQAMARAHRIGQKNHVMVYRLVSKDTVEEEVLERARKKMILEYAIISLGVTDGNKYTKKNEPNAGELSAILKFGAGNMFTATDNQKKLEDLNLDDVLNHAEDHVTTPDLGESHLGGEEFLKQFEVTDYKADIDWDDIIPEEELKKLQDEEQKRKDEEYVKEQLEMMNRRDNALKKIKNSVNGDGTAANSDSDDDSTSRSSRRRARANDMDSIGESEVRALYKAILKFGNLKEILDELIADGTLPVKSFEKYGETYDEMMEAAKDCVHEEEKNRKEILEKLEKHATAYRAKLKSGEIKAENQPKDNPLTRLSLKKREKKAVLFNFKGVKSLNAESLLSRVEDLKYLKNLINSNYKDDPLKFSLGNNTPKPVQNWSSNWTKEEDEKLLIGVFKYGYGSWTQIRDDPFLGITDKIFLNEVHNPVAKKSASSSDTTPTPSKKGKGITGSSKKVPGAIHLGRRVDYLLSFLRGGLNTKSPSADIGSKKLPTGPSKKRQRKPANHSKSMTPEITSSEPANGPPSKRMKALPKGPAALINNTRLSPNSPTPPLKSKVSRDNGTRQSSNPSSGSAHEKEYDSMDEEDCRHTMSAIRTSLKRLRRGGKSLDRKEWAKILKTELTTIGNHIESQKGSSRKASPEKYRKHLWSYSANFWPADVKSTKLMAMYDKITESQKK

Sequence of Protein translocase subunit SecA (Escherichia coli (strain K12)) (P10408 whole entry): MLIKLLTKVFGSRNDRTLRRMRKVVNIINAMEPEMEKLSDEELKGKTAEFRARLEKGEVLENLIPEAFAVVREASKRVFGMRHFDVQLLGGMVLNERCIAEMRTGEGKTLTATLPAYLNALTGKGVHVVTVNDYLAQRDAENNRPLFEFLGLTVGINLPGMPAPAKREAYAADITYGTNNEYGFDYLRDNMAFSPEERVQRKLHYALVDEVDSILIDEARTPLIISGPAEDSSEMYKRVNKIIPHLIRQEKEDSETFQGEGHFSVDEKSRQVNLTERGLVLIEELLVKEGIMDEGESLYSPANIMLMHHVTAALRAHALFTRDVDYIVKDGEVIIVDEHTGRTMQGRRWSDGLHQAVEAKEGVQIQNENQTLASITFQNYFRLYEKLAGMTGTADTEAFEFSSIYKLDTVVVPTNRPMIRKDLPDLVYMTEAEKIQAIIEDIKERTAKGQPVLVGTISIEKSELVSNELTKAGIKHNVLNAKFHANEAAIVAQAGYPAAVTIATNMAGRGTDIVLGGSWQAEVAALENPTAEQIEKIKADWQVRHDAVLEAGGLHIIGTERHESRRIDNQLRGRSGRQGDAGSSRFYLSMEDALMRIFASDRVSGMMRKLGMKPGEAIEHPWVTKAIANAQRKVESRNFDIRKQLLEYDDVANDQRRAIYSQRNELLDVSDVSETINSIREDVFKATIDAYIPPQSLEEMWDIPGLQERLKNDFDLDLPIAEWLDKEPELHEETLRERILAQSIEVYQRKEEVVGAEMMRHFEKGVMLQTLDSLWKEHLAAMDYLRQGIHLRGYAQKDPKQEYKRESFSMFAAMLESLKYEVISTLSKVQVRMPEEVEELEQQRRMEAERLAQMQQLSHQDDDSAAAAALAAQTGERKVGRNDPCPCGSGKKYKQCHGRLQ
Sequence of Sialic acid-binding Ig-like lectin 9 (Homo sapiens) (Q9Y336 whole entry): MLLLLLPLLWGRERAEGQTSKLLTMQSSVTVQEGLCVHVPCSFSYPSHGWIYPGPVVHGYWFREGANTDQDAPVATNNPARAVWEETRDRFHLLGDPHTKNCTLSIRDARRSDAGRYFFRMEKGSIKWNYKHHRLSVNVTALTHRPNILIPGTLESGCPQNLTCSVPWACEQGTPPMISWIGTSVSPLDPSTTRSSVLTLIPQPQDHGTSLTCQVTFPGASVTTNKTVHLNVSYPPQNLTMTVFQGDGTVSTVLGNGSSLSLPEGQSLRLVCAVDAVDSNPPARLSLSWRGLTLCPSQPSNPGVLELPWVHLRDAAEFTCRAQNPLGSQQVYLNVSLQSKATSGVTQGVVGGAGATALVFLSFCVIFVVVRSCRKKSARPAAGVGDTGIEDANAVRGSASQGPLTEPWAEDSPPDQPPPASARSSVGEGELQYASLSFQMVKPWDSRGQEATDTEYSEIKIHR

SMILES | Percent Effect [1] | Percent Effect [2] | Percent Effect [3] | Percent Effect [4] | Percent Effect [5] | Percent Effect [6] | Percent Effect [7] | Percent Effect [8] | Percent Effect [9] | Percent Effect [10] | Percent Effect [11]
COc1cc(C(=O)N(Cc2ccco2)C2CC2)cc2c1OCCO2 | -0.29% | -2.63% | 8.94% | 6.17% | -1.46% | -5.92% | 6.81% | 6.99% | 2.13% | 2.6% | 0.909%
Cn1ncc2c1CCCC2NCc1cc(Br)cs1 (stereo unspecified) | -0.998% | 13% | 0.777% | -1.41% | 3.82% | 2.74% | 21.4% | 5.32% | 7.62% | 11.8% | -8.68%
COCCN(Cc1ccoc1)C(=O)c1ccccc1Cl | -4.82% | 0% | 0.957% | -4.22% | -4.24% | -1.94% | 0.522% | 14.2% | 1.06% | 1.28% | -1.4%
c1cnc(-c2cnc(N3CCSCC3)nc2C2CCCO2)cn1 (stereo unspecified) | -4.61% | 6.76% | 9.87% | 3.27% | -5.53% | -1.16% | 9.98% | 10.7% | 1.07% | 6.49% | -13.3%
CC(NC(=O)N1CCC(n2cncn2)CC1)c1ccc(F)cc1F (stereo unspecified) | -3.51% | 12.7% | -2.69% | 7.75% | -0.0944% | -1.14% | 8.6% | 8.31% | 5.42% | 13.9% | -5.72%
COc1cccc(CN2CCC(c3cc(O)nc(C)n3)C2)c1 (stereo unspecified) | -3.18% | 12.2% | 6.93% | 3.66% | 2.37% | -3.02% | 11.7% | 29.9% | 6.45% | 14.3% | -5.62%
NC(=O)c1nnn(-c2ccc(Br)cc2)n1 | -5.42% | 18.2% | -6.83% | -10.8% | 7.59% | 3.23% | 11.5% | 17.2% | 5.29% | 6.41% | -9.19%
O=C1CCC2(CCN(c3ncc(F)cn3)CC2)N1CCN1CCCC1 | -2.97% | 7.79% | -0.558% | -6.43% | -2.07% | 1.94% | 21.4% | 12.5% | 1.06% | 3.85% | -7.84%
CCCOc1ccc(NC(=O)NCCC(=O)N(C)C)cc1Cl | -2.86% | 13.7% | -18.2% | 4.95% | 4.5% | 0.909% | 19% | 12.8% | 4.3% | 12.5% | -6.34%
CCN1CC2(CCNCC2)COc2ccccc2S1(=O)=O | -1.39% | 6.67% | 7.12% | 3.15% | -4.91% | -18.1% | 13.1% | 2.26% | -7.41% | 5.13% | -8.01%
Cc1nccc(CN2CCC(c3nnsc3S(C)(=O)=O)CC2)n1 | -3.04% | 6.76% | 5.68% | 4.24% | -3.75% | -1.16% | 8.89% | 16.8% | 3.23% | 11.7% | -12%
Cc1nn(C)c(C)c1C1CCCN1CCCc1nc2ccccc2o1 (stereo unspecified) | -7.27% | 8.11% | -11.9% | 17.9% | 5.38% | -10% | 8.47% | 13.8% | 11.3% | 23.5% | -12.9%
O=c1[nH]c2nc(N3CCSCC3)ncc2c(=O)n1-c1cccc(F)c1 | -3.04% | 7.89% | 7.15% | -1.69% | -1.46% | 5.92% | 15.4% | 9.74% | 3.19% | 10.4% | -0.88%
CCN1CCN(C(=O)c2ccn(C)c(=O)c2)CC1 | -1.02% | 6.33% | 3.55% | -4.57% | -4.62% | -1.07% | 11.8% | 21.1% | 4.17% | -5.06% | -16.7%
Cn1cc(N2CCC(NC(=O)c3c(F)cccc3F)C2=O)cn1 (stereo unspecified) | -7.01% | -2.7% | 0.96% | -8.23% | -1.66% | -0.744% | 0.258% | -14.2% | 0% | 1.24% | 0.00639%
Cc1noc(CCCC(=O)NC(C)c2cn(-c3ccccc3)nn2)n1 (stereo unspecified) | -1.64% | 0% | 3.68% | 6.5% | 6.58% | 1.15% | 6.35% | -19.3% | 2.45% | 4.88% | -6.39%
